Records with an inconclusive call do not appear. A call without a number means that no potency is given here. Activity calls are given as the source filed them. Calls follow the shape of the full dose curve.

The experiment deals with Nucleoprotein (Lymphocytic choriomeningitis virus (strain Armstrong)) (UniProt P09992). The experiment can be described thus: qHTS for Inhibitors of the Functional Ribonucleoprotein Complex (vRNP) of Lymphocytic Choriomeningitis Arenaviruses (LCMV): LCMV Primary Screen - GLuc reporter signal (AID 1347086). Also: nearly all actives have a fitted effect of over 70% in size. To be noted: LCMV minigenome vRNP cell assay, Gaussia luciferase reporter; series mostly up to 57.5 µM. On the technique in general: qHTS replaces the single test concentration by a dilution series.
Chain of Nucleoprotein (Lymphocytic choriomeningitis virus (strain Armstrong)) (P09992 whole entry, looked up): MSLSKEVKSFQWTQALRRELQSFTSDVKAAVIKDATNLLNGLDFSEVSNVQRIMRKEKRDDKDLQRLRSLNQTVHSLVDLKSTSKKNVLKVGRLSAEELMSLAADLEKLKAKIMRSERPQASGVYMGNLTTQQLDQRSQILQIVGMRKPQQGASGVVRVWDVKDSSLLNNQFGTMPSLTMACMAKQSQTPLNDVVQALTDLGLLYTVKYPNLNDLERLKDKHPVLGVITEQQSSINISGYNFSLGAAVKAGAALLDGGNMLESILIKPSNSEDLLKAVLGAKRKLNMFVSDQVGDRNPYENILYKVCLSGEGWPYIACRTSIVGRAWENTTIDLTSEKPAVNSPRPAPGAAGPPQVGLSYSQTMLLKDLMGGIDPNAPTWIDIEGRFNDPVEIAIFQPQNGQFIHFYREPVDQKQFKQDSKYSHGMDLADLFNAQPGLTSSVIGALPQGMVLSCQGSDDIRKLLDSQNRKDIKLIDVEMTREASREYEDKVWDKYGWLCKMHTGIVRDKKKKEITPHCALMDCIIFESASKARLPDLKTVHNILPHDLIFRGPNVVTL
With `NC(Cc1ccc(Cl)cc1)C(=O)O` (centres undefined), the Potency result is “inactive”.

As to `NC/C=C/C(=O)O`, the Potency entry is “inactive”.

For `Nc1c[n+](N2CCOCC2)no1`, the Potency result is “inactive”.

For `CC(C)[N+](C)(C)CC(O)COc1cccc2ccccc12` (centres undefined), the Potency result is “inactive”.

Turning to `NC(N)=Nc1nc(CSCC/C(N)=N/S(N)(=O)=O)cs1`, the Potency entry was “inactive”.

As for `Cc1ccc(S(=O)(=O)NC(=O)NC2CCCCCCC2)cc1`, the Potency entry is “inactive”.

`CCCC(=O)O[C@]1(C(=O)CO)CC[C@H]2[C@@H]3CCC4=CC(=O)CC[C@]4(C)[C@H]3[C@@H](O)C[C@@]21C`: the Potency result was “inactive”.

As to `C[C@]12CCC(=O)C=C1CC[C@@H]1[C@@H]2[C@@H](O)C[C@@]2(C)[C@H]1CC[C@]2(O)C(=O)COC(=O)CCC(=O)O`, the Potency result was “inactive”.

In the case of `OCc1cccnc1`, the Potency entry is “inactive”.

`NC(N)=NC(=O)Cc1c(Cl)cccc1Cl`: the Potency result is “inactive”.

Take `Cc1cccc(C(=O)O)c1O`: the Potency entry was “inactive”.

With `NS(=O)(=O)c1cc(C2(O)NC(=O)c3ccccc32)ccc1Cl` (centres undefined), the Potency result was “inactive”.

On to `CC(C)CCOC(=O)c1ccc(N(C)C)cc1`, for which the Potency entry was “inactive”.

`CCC(C(=O)NC(=O)NC(C)=O)c1ccccc1` (centres undefined): the Potency result is “inactive”.

Turning to `NC(=O)CC[C@@H]1NC(=O)[C@H](Cc2ccccc2)NC(=O)[C@H](Cc2ccc(O)cc2)NC(=O)CCSSC[C@@H](C(=O)N2CCC[C@H]2C(=O)N[C@@H](CCCN=C(N)N)C(=O)NCC(N)=O)NC(=O)[C@H](CC(N)=O)NC1=O`, the Potency result was “inactive”.

Regarding `CN1C(C(=O)Nc2ccccn2)=C(O)c2ccccc2S1(=O)=O`, the Potency entry was “inactive”.

Turning to `C=CCc1ccc(O)c(OC)c1`, the Potency entry was “inactive”.

`Nc1ccc(C(=O)O)cc1`: the Potency entry is “inactive”.

As to `COc1ccc(C(=O)c2ccccc2O)c(O)c1`, the Potency result is “inactive”.

On to `Cc1ccc(C(C)C)cc2c(C)ccc1-2`, for which the Potency entry was “inactive”.

Take `CCO/C([O-])=N/c1c[n+](N2CCOCC2)no1`: the Potency entry is “inactive”.

On to `Cc1ccc(O)c2ncccc12`, for which the Potency result was “inactive”.

In the case of `CCn1cc(C(=O)O)c(=O)c2cnc(N3CCNCC3)nc21`, the Potency entry is “inactive”.

Regarding `Nc1ncnc2c1ncn2[C@@H]1O[C@H](CO)[C@@H](O)[C@H]1O`, the Potency result was “inactive”.

In the case of `O=C(CS(=O)Cc1ccco1)NC/C=C\COc1cc(CN2CCCCC2)ccn1` (centres undefined), the Potency entry is “inactive”.

On to `CC(=O)Nc1ccc(S(=O)(=O)Nc2cc(C)on2)cc1`, for which the Potency result was “inactive”.

On to `O=C1NCC2(CCN(CCc3ccccc3)CC2)O1`, for which the Potency result was “inactive”.

Consider `Cc1c(I)c(=O)n(-c2ccccc2)n1C`, for which the Potency result is “inactive”.

As to `Nc1cc(C(Cl)=C(Cl)Cl)c(S(N)(=O)=O)cc1S(N)(=O)=O`, the Potency entry is “inactive”.

Consider `OCCOCCN1CCN(C2=Nc3ccccc3Sc3ccccc32)CC1`, for which the Potency entry is “inactive”.

With `Cc1cc(=O)oc2cc(O[C@@H]3SC[C@@H](O)[C@H](O)[C@H]3O)ccc12`, the Potency result was “inactive”.

Turning to `CCN(CC)C(=O)c1ccc(O)c(OC)c1`, the Potency result was “inactive”.

For the compound `N[C@@H](CCC(=O)N[C@@H](CS)C(=O)NCC(=O)O)C(=O)O`, the Potency result was “inactive”.

As to `CC(C)(C)c1cc(C=O)cc(C(C)(C)C)c1O`, the Potency entry is “inactive”.

Take `CC=CC1=C(C(=O)O)N2C(=O)[C@H](NC(=O)[C@H](N)c3ccc(O)cc3)[C@@H]2SC1`: the Potency entry is “inactive”.

Consider `CC1CN(c2cc3c(cc2F)c(=O)c(C(=O)O)cn3-c2ccc(F)cc2F)CCN1` (centres undefined), for which the activity change, negative = inhibition was -0.151% [at 5.82 µM] (inactive).

On to `O=C(O)/C=C\C(=O)O`, for which the Potency result is “inactive”.

Turning to `C=C[C@H]1CN2CC[C@H]1C[C@H]2[C@H](O)c1ccnc2ccc(OC)cc12`, the Potency entry is “inactive”.

On to `O=C(O)CCC(=O)O`, for which the Potency entry was “inactive”.

Values taken from PubChem BioAssay (NCATS).
